# aSyn 5UTR act – Activators via SNCA 5'UTR binding, MLPCN. alpha-synuclein 5'UTR reporter, activators screen. activity score, % (tested at 7.5 µM), hits read low. 300,000 tested, 7.1% active; in the data active = activity score below about -60%
# A number is an active result; - = inactive. These entries were drawn from the full list.
SMILES,aSyn 5UTR act
O=C(Nc1ccc(C(=O)N2CCCC2)cc1)c1ccc2c(c1)OCO2,-69
CC(=O)Nc1cccc(NC(=O)c2ccc(COc3ccccc3)cc2)c1,-142
Nn1c(-c2ccccn2)nnc1-c1ccccn1,-96.1
Cc1cccc(C)c1OCc1cc(C(=O)N2CCC(C3CCCCC3)C2)no1 (configuration not stated),-159
O=C(Nc1ccc(-c2nc3ncccc3o2)cc1)c1ccco1,-163
CCn1cnc2sc(C(=O)Oc3cccc(C)c3)c(C)c2c1=O,-66.6
Fc1ccc(Nc2nc3ccccc3s2)cc1,-207
O=C(Nc1ccc(Cl)cc1)N1CC=CCC1,-134
O=C(CCN1C(=O)/C(=C/c2cccs2)SC1=S)N1CCCCC1,-90
CCOC(=O)C/C(=N\Nc1ncnc2ccccc12)c1ccccc1,-139
COc1ccc(C2=NN3C(C2)c2ccccc2OC32C(=O)N(C)c3ccccc32)cc1 (configuration not stated),-131
CCCOc1ccc(/C(O)=C2/C(=O)C(=O)N(CCCn3ccnc3)C2c2ccc(C)o2)cc1 (configuration not stated),-76
Cc1ccc(S(=O)(=O)N/N=c2\oc3ccccc3cc2C(=O)Nc2cccc(C)c2)cc1,-85
CCOC(=O)c1sc(NC(=O)C2CCC2)cc1C,-110.0
N#Cc1c(N2CCCC2)nsc1-c1ccccc1,-180
CCS(=O)(=O)c1ncc(Cl)c(C(=O)Nc2ccc(S(=O)(=O)N(C)c3ccccc3)cc2)n1,-
O=C(Nc1cccc(-c2ccc(N3CCOCC3)nn2)c1)c1ccc(Cl)cc1,-86
COc1ccc(Nc2nc(-c3ccc(OC)cc3)cs2)cc1,-105.9
CC(C)(C)c1nnc(NC(=O)COc2ccc3c(c2)OCO3)s1,-81
c1ccc(CN2CCN(C3=Nc4cccc5cccc3c45)CC2)cc1,-101
CCC(=O)Nc1cccc(-c2cnc3ccccc3n2)c1,-122
c1ccc2c(C3=NNC(=NC4CCCCC4)SC3)c[nH]c2c1,-140
Cc1cc(O)c(C(=O)/C=C/c2ccc(Cl)cc2)c(=O)o1,-172
COc1ccccc1NC(CC(=O)c1ccccc1)C(=O)OCC(=O)c1ccc(F)cc1 (configuration not stated),-235
Cc1cc(C(=O)N/N=C/c2cc(Br)cc(Br)c2OC(=O)c2cccc(F)c2)n[nH]1,-
SMILES,aSyn 5UTR act
COc1ccc(C(=O)/C=C/Nc2cc(C)on2)c(OC)c1,-72
COc1cccc(NC(=O)C(C)SCc2ccccc2)c1 (configuration not stated),-63
COc1cccc(/C=C/C(=O)c2ccc(NC3=NCCCS3)cc2)c1,-101
C=CCSc1n[nH]c(-c2ccc(OC)cc2)n1,-165
CC(C)CNC(=O)COCc1cc(-c2ccc3c(c2)OCO3)on1,-77
Fc1cc(F)cc(NC(=S)N2CCC(c3ccccc3)C2)c1 (configuration not stated),-99
O=C(CCc1ccccc1)Nc1ccc2ccccc2n1,-146.0
COCC(C)n1c(SCc2cc(=O)n3cc(C)ccc3n2)nc2ccccc2c1=O (configuration not stated),-
COC(=O)c1c(NC(=O)c2ccc(Br)s2)sc2c1CCC2,-91.5
COC(=O)/C(=C\c1ccc(O)cc1)c1nc2ccccc2[nH]1,-185.8
Cn1cc(/C=C2\SC(=O)N(c3ccccc3)C2=O)c2ccccc21,-217
O=C(NC(=O)c1ccccc1)NC1(C(F)(F)F)OCCO1,-113
COc1cc(-c2nc3ccc(N4CCN(C)CC4)cc3[nH]2)cc(OC)c1OC,-102
COc1cc(C(=O)Nc2ccc3nc(N4CCN(C)CC4)cc(C)c3c2)cc(OC)c1OC,-103
COc1ccc(C(=O)Nc2nc3ccccc3s2)cc1,-
O=c1c2[nH]c3ccc(F)cc3c2ncn1CCC1=CCCCC1,-121
Cc1ccc(NP(=O)(c2ccc(N(C)C)cc2NC(=O)c2cccs2)N2CCOCC2)cc1 (configuration not stated),-91
COc1ccc(C2=CC(c3sccc3C)n3nnnc3N2)cc1 (configuration not stated),-130
COc1ccc(Nc2nc(N)nc(CSC(=S)N3CCCCC3)n2)cc1,-62.4
Cc1cc(C)c(-c2nc3ccccc3s2)[nH]1,-190.2
CCOc1ccc(C(=O)Nc2nc(C)c(C(=O)OC)s2)cc1,-97
Oc1ccc(-c2nnc(-c3ccccc3)c(-c3ccccc3)n2)cc1,-201
O=C(NCCc1ccccc1)c1c[nH]c2c(F)cccc2c1=O,-94
Cn1cccc1/C=N/NC(=O)c1cccs1,-70
COc1cccc(Nc2ncnc3nc[nH]c23)c1,-83
SMILES,aSyn 5UTR act
Cc1ccc(C(=O)Nc2ccsc2C(=O)O)cc1,-141
CCN(CC(=O)Nc1ccc2c(c1)OCCO2)C(=O)/C=C/c1cccc(OC)c1OC,-93.2
CSc1ccc(/C=C/C(=O)c2c(O)cc(C)oc2=O)cc1,-117
CCOC(=O)C1CCN(C(=O)CNC(=O)c2nn(-c3ccc(OC)c(Cl)c3)c(=O)c3ccccc23)CC1,-70
O=C(c1ccccc1Sc1c(Cl)cccc1[N+](=O)[O-])N1CCOCC1,-74
FC(F)Oc1ccc(NC(=S)N2CCc3ccccc32)cc1,-133
Cc1c(NC(=O)c2ccc3nsnc3c2)cccc1[N+](=O)[O-],-68
O=C(NNC(=S)Nc1ccccc1Cl)c1ccccc1,-98
CC(=O)Nc1ccc(NC(=O)c2cc(-c3ccc(C)c(C)c3O)n[nH]2)cc1,-169.7
COc1ccc(N(C(=O)c2cc3ccccc3oc2=O)C2C=CS(=O)(=O)C2)cc1 (configuration not stated),-61.8
O=Cc1ccccc1OCc1ccc2c(c1)OCO2,-258
C/C(=N\NC(=O)c1c(Br)c(C)nn1C)c1ccc(NC(=O)c2ccoc2C)cc1,-106.1
CC(C)c1ccc(NC(=O)NN2CCOCC2)cc1,-98
Nc1nccc(-c2ccc(-n3cccc3)cc2)n1,-132.1
Cc1nnc2n1N=CC=C(c1ccccc1)S2,-94
COc1ccc2nc3ccccc3nc2c1,-123
Cc1cc(/C=C2/C(=O)NN(c3ccccc3)C2=O)c(C)n1-c1ccc(O)cc1,-138
C/C(=N/NC(=O)c1ccoc1C)c1ccc(NC(=O)c2ccncc2)cc1,-206.5
CC(=O)N1CCN(c2ccc(NC(=O)c3ccccc3)cc2)CC1,-106
OCc1ccccc1OCCCOc1cccc2cccnc12,-83
Cn1ccsc1=NC(=O)c1ccc(Cl)cc1,-197.2
CCOc1ccccc1C(=O)Nc1ccc2nc3n(c(=O)c2c1)CCCCC3,-77
CCOc1ccccc1CNC(=O)C1CCN(c2nnc(C)c3c(C)n(-c4ccc(C)cc4)nc23)CC1,-
Cc1sc(NC(=O)c2sc3nc4c(C)cccc4cc3c2N)c(C#N)c1C,-119
COc1cccc2cc(NC(=O)C3CCCCC3)c(=O)oc12,-162
SMILES,aSyn 5UTR act
CC(C)Sc1nnc(NC(=O)c2ccc3c(c2)OCO3)s1,-118
CCOC(=O)C(NC(=O)CCl)(Nc1sc(C)c(CC)c1C#N)C(F)(F)F (configuration not stated),-75
COCCNC(=O)Cn1nc(-c2ccccc2OC)ccc1=O,-62
CC(C)=CCc1c(O)cc2oc3c(CC=C(C)C)c(O)c(O)c(CC=C(C)C)c3c(=O)c2c1O,-
O=C(c1ccc(Br)s1)N1CCc2ccccc2C1,-65
Cc1nc2cc(-c3ccccc3)ccc2o1,-67.4
O=C(Nc1cnc2sccn2c1=O)c1ccccc1Cl,-180.0
COc1cccc(-c2nnc(SCc3cccnc3)o2)c1,-164.2
CCOC(=O)c1sc(NC(=O)CNCc2ccccn2)c(C(=O)OCC)c1C,-
CSc1nc2c(cnn2-c2ccccc2)c(=O)n1N,-92
O=[N+]([O-])c1cccnc1NCCc1c[nH]c2ccccc12,-123
O=C(/C=C/c1ccccc1Cl)Nc1ccncc1,-345.6
N#Cc1ccccc1N/C=C/C(=O)c1ccc(Cl)cc1,-169
COc1ccc(/C=N/NC(=O)c2ccn[nH]2)cc1CSc1ccccn1,-66.8
O=C(CNC(=O)c1cccs1)c1ccc(Br)cc1,-176
Cc1nc2c(ccc3nc(NC(=O)C4CC4)sc32)s1,-121
Cc1cc(C(=O)O)ccc1N/C=C1\CCCC(C)C1=O (configuration not stated),-131
O=C(/C=C/c1ccco1)NC(=S)Nc1nc(-c2ccc(Cl)cc2)cs1,-76
Cc1nnc(SCC(=O)Nc2nc(-c3ccccc3)cs2)n1N,-80.7

# Source: PubChem BioAssay
